Laboratory results as given in PubChem BioAssay AID1210 (NMMLSC, 2008).
The source made the active and inactive calls.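 The calls were made as follows: active = blocks over 70% of labeled estradiol binding at 10 µM, or over a set limit at 100 nM; inactive = the rest.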

Biological target: Estrogen receptor beta (Homo sapiens) (UniProt Q92731)
Assay: ERbeta ligand binders by competition, primary screen, cell-based, Cos7 ERbeta-GFP, flow cytometry (AID 1210);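 also: 0% = DMSO vehicle wells and 100% = complete loss of labeled estradiol signal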
Details: fluorescent estrogen binding, stronger effect = higher value
[1] = ligand binding inhibition, at 0.1 µM

Estrogen receptor beta (Homo sapiens), sequence (Q92731 whole entry, looked up): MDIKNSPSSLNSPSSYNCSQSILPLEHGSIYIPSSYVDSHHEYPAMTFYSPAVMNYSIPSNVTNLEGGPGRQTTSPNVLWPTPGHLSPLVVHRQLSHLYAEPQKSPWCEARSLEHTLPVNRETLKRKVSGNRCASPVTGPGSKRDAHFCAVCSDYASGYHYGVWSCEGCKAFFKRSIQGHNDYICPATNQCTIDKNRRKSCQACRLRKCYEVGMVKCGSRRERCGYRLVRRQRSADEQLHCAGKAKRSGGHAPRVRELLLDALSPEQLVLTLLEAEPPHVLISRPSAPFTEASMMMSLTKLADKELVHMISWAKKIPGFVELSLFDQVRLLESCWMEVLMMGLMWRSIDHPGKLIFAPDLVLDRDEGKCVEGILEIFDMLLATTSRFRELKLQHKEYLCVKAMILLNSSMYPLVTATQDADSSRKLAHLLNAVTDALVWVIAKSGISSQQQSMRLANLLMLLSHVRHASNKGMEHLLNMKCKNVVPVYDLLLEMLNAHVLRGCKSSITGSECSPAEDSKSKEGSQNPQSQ

| Compound | inhibition (at 10 µM) | inhibition [1] |
| --- | --- | --- |
| NC(=O)c1oc2ccccc2c1NC(=O)c1nc2ccccc2s1 | 39% (inactive) | 10% |
| O=C(COC(=O)c1ccccc1)NCc1ccco1 | 67% (inactive) | 16% |
| COc1ccc(-c2cn3c(C)c(C(=O)Nc4ccncc4)sc3n2)cc1 | 60% (inactive) | 19% |
| Cc1cc2oc(=O)cc(COC(=O)c3n[nH]c4ccccc34)c2cc1C | 68% (inactive) | 18% |
| COc1cc(C2Nc3c(F)cccc3C3C=CCC32)cc(Br)c1OC (configuration not stated) | 0% (inactive) | 25% |
| Cc1nn(-c2ccccc2)c(/N=C/c2ccc(O)cc2)c1-c1ccccc1 | 78% (active) | 44% |
| O=C(NCc1ccco1)c1cc2ccc(O)cc2oc1=O | 44% (inactive) | 38% |
| O=c1oc2ccccc2cc1-c1ccc(O)cc1 | 58% (inactive) | 3% |
| O=C(Nc1nccs1)c1ccc2nccnc2c1 | 36% (inactive) | 25% |
| Cc1ccccc1OCC1Cc2c(nc(N)c(C#N)c2N)O1 (configuration not stated) | 25% (inactive) | 11% |
| COc1ccc(C2Nc3ccccc3C(=O)N2c2ccccc2)cc1COc1ccccn1 (configuration not stated) | 18% (inactive) | 17% |
| CCn1c2ccccc2c2cc(NC(=O)CSc3nnc(-c4ccc(OC)cc4)n3N)ccc21 | 57% (inactive) | 24% |
| O=C(Nc1cnn(C23CC4CC(CC(C4)C2)C3)c1)c1cnn2c(C(F)(F)F)cc(-c3ccco3)nc12 | 26% (inactive) | 20% |
| COc1ccc(C2Nc3ccccc3C(=O)N2Cc2ccccc2)cc1Cn1nnc2ccccc21 (configuration not stated) | 38% (inactive) | 45% |
| C=CCSC1=N/C(=C\C=C\c2ccco2)C(=O)S1 | 24% (inactive) | 1% |
| CCc1ccc(NC(=O)c2noc3c2CCC3)cc1 | 8% (inactive) | 22% |
| COc1cc(NC(=O)COc2ccc(-n3cnnn3)cc2)c(OC)cc1Cl | 61% (inactive) | 17% |
| Cc1ccc(-c2nn(-c3ccccc3)cc2/C=N/NC(=O)c2ccc(Br)o2)cc1 | 38% (inactive) | 58% |
| CCC(=O)Oc1ccc(C(CC)C(CC)c2ccc(OC(=O)CC)cc2)cc1 (configuration not stated) | 82% (active) | 83% |
| Nc1ccc2nc(-c3cccs3)[nH]c2c1 | 50% (inactive) | 34% |
| COc1cc(C(C#N)N2N=C(c3ccccc3)CC2c2ccccc2)ccc1O (configuration not stated) | 54% (inactive) | 5% |
| Brc1cc2c(cc1C1Nc3ccccc3C3C=CCC31)OCO2 (configuration not stated) | 20% (inactive) | 25% |
| O=C(Nc1ccc(-c2nc3ccc(NC(=O)c4cccs4)cc3[nH]2)cc1)c1cccs1 | 58% (inactive) | 18% |
| CCCCCCNC(=O)c1cc(-c2ccco2)nc2ccccc12 | 92% (active) | 2% |
| Oc1ccc(-c2nc3ccc4ccccc4c3c3c2CCC3)cc1O | 71% (active) | 47% |
| COc1cccc(NS(=O)(=O)c2ccc3c(c2)C2C=CCC2C(c2ccc(C(=O)O)cc2)N3)c1 (configuration not stated) | 0% (inactive) | 9% |

| Compound | inhibition (at 10 µM) | inhibition [1] |
| --- | --- | --- |
| Cc1ccc2nc(/C(C#N)=C\c3ccc(N4CCCCC4)c([N+](=O)[O-])c3)[nH]c2c1 | 15% (inactive) | 6% |
| COc1ccc(C2CC(c3cccs3)=NN2c2ccc(C=O)cc2)cc1 (configuration not stated) | 42% (inactive) | 29% |
| CC(=O)c1ccc2c(c1)C1C=CCC1C(C(=O)O)N2 (configuration not stated) | 19% (inactive) | 6% |
| Nc1ccc(-n2cnc3cc([N+](=O)[O-])ccc32)cc1 | 34% (inactive) | 12% |
| COc1cccc(NC(=O)CSc2nc3ccccc3c3nc4ccccc4n23)c1 | 31% (inactive) | 18% |
| CC1(C)OC(C)(C)/C(=C/Nc2ccc(O)cc2)C1=O | 58% (inactive) | 58% |
| Cc1cccc(N2CSC3=C(C#N)C(c4ccc(C)o4)CC(=O)N3C2)c1 (configuration not stated) | 35% (inactive) | 21% |
| Cc1ccc(Cc2cncc(O)c2)cc1S(=O)(=O)O | 0% (inactive) | 13% |
| COc1cccc(-c2[nH]nc3c2C(c2ccoc2)C(C#N)=C(N)O3)c1 (configuration not stated) | 54% (inactive) | 29% |
| Cc1oc2c(C)c(O)ccc2c(=O)c1-c1ccc2ccccc2n1 | 15% (inactive) | 54% |
| Cc1cc(-c2nn3c(-c4ccccc4)nnc3s2)c2ccccc2n1 | 71% (active) | 45% |
| C/C(N)=C(/C#N)C(=O)CSc1nnc(Cc2ccccc2F)n1N | 22% (inactive) | 7% |
| C[C@]12CC[C@@H]3c4ccc(O)cc4[C@@H](O)C[C@H]3[C@@H]1CC[C@@H]2O | 74% (active) | 56% |
| COc1cccc(C2Nc3c(F)cc(Br)cc3C3C=CCC32)c1OC (configuration not stated) | 40% (active) | 74% |
| O=C(CSc1ccc(Cl)cc1)c1ccco1 | 14% (inactive) | 53% |
| Cc1ccccc1CSCC(=O)NC(=O)NCc1ccco1 | 27% (inactive) | 35% |
| O=C(Cc1cccs1)Nc1nnc(Cc2ccccc2)s1 | 18% (inactive) | 29% |
| Cc1c2cc(O)c(=O)cc-2oc2cc(O)c(O)cc12 | 67% (inactive) | 22% |
| N#CC(C(=O)Nc1ccc(Cl)cc1)=C1Nc2ccccc2N1 | 59% (inactive) | 21% |
| CC(=O)c1cccc(NC(=O)Cc2cccs2)c1 | 11% (inactive) | 23% |
| CC1(C)N=C(N)N=C(N)N1c1ccc(C(=O)O)cc1 | 22% (inactive) | 11% |
| COC1=C/C(=C/c2c(N)n3cc(C)sc3nc2=O)C=CC1=O | 62% (inactive) | 7% |
| Cn1c(SCC(=O)Nc2sccc2C#N)nnc1-c1ccccc1 | 12% (inactive) | 13% |
| COc1ccc(-c2nnc(SCC(=O)c3cc(C)n(Cc4cccs4)c3C)o2)cc1 | 27% (inactive) | 1% |
| Nc1nc(N)c2sc3nc4c(cc3c2n1)CCC4 | 29% (inactive) | 7% |
